# From PubChem BioAssay
# Experiment: probe aDKK1 binding to arrayed compounds – biochemical, biotinylated probe, 635/667 nm fluorescence, primary screen (AID 1099);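 further: score merges 667nm spot fluorescence with signal to noise across triplicate slides; reference of the scale not given here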
# Settings: small-molecule microarray, higher = more signal
row,SMILES,composite z-score
1,CC(C)CN1C(=O)[C@@]2(c3ccc([N+](=O)[O-])cc3)CC(=O)N(CC34CC5CC(CC(C5)C3)C4)[C@@H]2c2ccc(CO)cc21,0.185
2,C=C(CCCC)/C(=C/C[C@@H](OC(C)=O)c1ccc(CO)o1)c1cc(C(=O)OC)ccc1OC,-0.198
3,COC(=O)C1(Cc2ccccc2)C=C2C(=C(C(C)C)C(=O)C2C)CN1 (configuration not stated),1.34
4,COc1ccc([Si](C)(C)[C@@H]2[C@@H](CCO)O[C@]3(C(=O)N(Cc4cccc(N5C(=O)c6cccc7cccc5c67)c4)c4ccccc43)[C@H]2C)cc1,0.0019
5,C=CCC(OC(C)=O)[C@@H]1[C@@H](N(Cc2cc3ccccc3o2)C(=O)Cc2ccc(F)cc2)c2cc(OCCCO)ccc2N1C(=O)c1ccc2ccccc2n1 (some centres not stated),-0.106
6,C=CCOC(=O)[C@@H]1[C@H]2C(=O)O[C@H](c3ccccc3)[C@H](c3ccccc3)N2[C@H](c2ccc(OCCOC(=O)[C@H]3C[C@H]4C(=O)N[C@@H](CCCC[N+](C)(C)C)C(=O)N4[C@H]3c3ccc(O)cc3)cc2)[C@@]12C(=O)Nc1ccc(I)cc12,-0.144
7,[N-]=[N+]=Nc1ccccc1[C@@H]1OC(c2ccc(OCCCO)cc2)=N[C@]1(CCS(=O)(=O)c1ccccc1)C(=O)NCCN1CCOCC1,1.1

# Experiment: probe aCHRDL2 binding to arrayed compounds – biochemical, biotinylated probe, 635/667 nm fluorescence, primary screen (AID 1100)
# Settings: small-molecule microarray, higher = more signal
row,SMILES,composite z-score
1,CC(C)(C)OC(=O)CC[C@]1(C(=O)NCCN2CCOCC2)N=C(c2ccc(OCCCO)cc2)O[C@H]1c1ccccc1,0.93
2,C=CC[C@@]12N=C(c3ccc(OCCCO)cc3)O[C@@H]1c1ccccc1N(CCS(=O)(=O)c1ccccc1)C2=O,0.269
3,CCOC(=O)C[C@H]1[C@H](OC(=O)c2ccccc2-c2ccccc2)[C@@H](NC(=O)CC(C)C)c2cc(OCCCO)ccc2N1C(=O)c1ccc2ccccc2n1,-0.187
4,COc1ccc(C(O)C2C=CC3C(=O)N(c4ccccc4)C(=O)C3N2Nc2ccccc2)cc1OCc1ccccc1 (configuration not stated),0.77
5,NCCCCCNC(=O)[C@@H]1C[C@@H]2C(=O)N[C@@H](CCCCN)C(=O)N2[C@@H]1c1cccc(OCCO)c1,0.826
6,CCCCC(CC)C(O)C1C=CC2C(=O)N(c3ccccc3)C(=O)C2N1Nc1ccc([N+](=O)[O-])cc1 (configuration not stated),0.457
7,CC(C)(C)OC(=O)CC[C@]1(C(=O)O)N=C(c2ccc(OCCCO)cc2)O[C@H]1c1ccccc1CN=[N+]=[N-],0.764
8,C=C(/C(=C/C[C@@H](OC(=O)c1ccncc1)c1ccccc1OCCO)c1cc(C(=O)OC)ccc1OC)C(C)C,-0.151
9,O=C1O[C@@H](c2ccccc2)[C@@H](c2ccccc2)N2[C@@H](c3ccccc3OCCO)[C@]3(C(=O)Nc4ccccc43)[C@@H](C(=O)NC[C@H](O)c3ccccc3)[C@H]12,0.76
10,COCCOC(=O)N1C(=O)[C@@]2(c3cc(C#CC4(O)CCCCCC4)ccc31)[C@H](c1ccccc1OCCO)N1[C@H](c3ccccc3)[C@H](c3ccccc3)OC(=O)[C@H]1[C@@H]2C(N)=O,0.0813
11,O=c1cccc(-c2cccc(Cl)c2)o1,0.114
12,COCCOC(=O)N1C(=O)[C@@]2(c3cc(C#CC4=CCCCC4)ccc31)[C@H](C(=O)N1CCN(c3ncccn3)CC1)[C@H]1C(=O)O[C@H](c3ccccc3)[C@H](c3ccccc3)N1[C@@H]2c1ccc(O)cc1,0.509
13,COCC(=C=CC[C@H](O)c1ccc(OCCO)cc1)C[C@H](O)COCc1ccccc1,-0.228
14,C=C[C@@H](COC(C)=O)NS(=O)(=O)c1ccc(Br)cc1,-0.0829
15,O=C1C2C=CC(C(O)c3cc(C(F)(F)F)cc(C(F)(F)F)c3)N(Nc3ccc([N+](=O)[O-])cc3)C2C(=O)N1c1ccccc1 (configuration not stated),0.499
16,CC(=O)NCCCC[C@@H]1NC(=O)[C@@H]2C[C@H](C(=O)O)[C@H](c3ccc(O)cc3)N2C1=O,1.06
17,COCCOC(=O)N1C(=O)[C@@]2(c3cc(C#CC4=CCCCC4)ccc31)[C@H](c1ccc(O)cc1)N1[C@H](c3ccccc3)[C@H](c3ccccc3)OC(=O)[C@H]1[C@@H]2C(=O)Nc1nc2ccccc2s1,-0.277
18,CC(C)CNC(=O)[C@@H]1c2ccccc2C(=O)N(Cc2cc(F)cc(C(F)(F)F)c2)[C@H]1c1ccc(CO)cc1,1.01

row,SMILES,composite z-score
1,C=C(C(=O)CC[C@H](OC(C)=O)c1cccc(OCCO)c1)C(C)C,-0.115
2,O=C1O[C@@H](c2ccccc2)[C@@H](c2ccccc2)N2[C@@H](c3ccc(O)cc3)[C@]3(C(=O)Nc4ccc(C#CCCO)cc43)[C@@H](C(=O)NC[C@H](O)c3ccccc3)[C@H]12,0.785
3,CCCN1C(=O)[C@]2(Cc3ccccc3)N=C(c3ccc(OCCCO)cc3)O[C@@H]2c2ccccc21,0.41
4,C[C@H]1C2=C3C(CC[C@H]4C(OCc5ccc(F)cc5C(F)(F)F)OC[C@](C)([C@@H]34)N(C(=O)OC(C)(C)C)C2)C2COC(=O)OCC21 (some centres not stated),1.28
5,O=C1c2ccccc2[C@](Cc2ccccc2I)(C(=O)NCCN2CCOCC2)[C@H](c2ccc(CO)cc2)N1Cc1ccccc1,0.345
6,COC(=O)[C@@]1(Cc2ccc(OC)cc2)[C@H]2c3cc(C(=O)N(C)C)n(Cc4nc5ccccc5[nH]4)c3C[C@H]2CN1C(=O)c1ccccc1,0.958
7,C[C@]1(C(=O)NC2CC2)c2ccccc2C(=O)N(Cc2ccc(OC(F)(F)F)cc2)[C@H]1c1ccc(CO)cc1,0.755
8,CN(C)CCCNC(=O)[C@@H]1c2ccccc2C(=O)N(CC23CC4CC(CC(C4)C2)C3)[C@H]1c1ccc(CO)cc1,0.296
9,CC1CC/C=C\[C@H]2OC34C=CCN(C(C)C)C(=O)[C@H]3N(CCCCCO)C(=O)[C@@H]4C2C(=O)O1 (some centres not stated),0.655
10,C=CCOC(=O)[C@H]1[C@@H]2C(=O)O[C@@H](c3ccccc3)[C@@H](c3ccccc3)N2[C@@H](c2ccc(OCCOC(=O)[C@H]3C[C@H]4C(=O)N[C@@H](Cc5ccccc5)C(=O)N4[C@H]3c3cccc(OCCO)c3)cc2)[C@]12C(=O)Nc1ccc(I)cc12,-0.0762
11,CC(C)CN1C(=O)[C@@]2(c3ccc([N+](=O)[O-])cc3)CC(=O)N(CC34CC5CC(CC(C5)C3)C4)[C@@H]2c2ccc(CO)cc21,0.807
12,C=C(CCCC)/C(=C/C[C@@H](OC(C)=O)c1ccc(CO)o1)c1cc(C(=O)OC)ccc1OC,-0.549
13,COC(=O)C1(Cc2ccccc2)C=C2C(=C(C(C)C)C(=O)C2C)CN1 (configuration not stated),1.36
14,COc1ccc([Si](C)(C)[C@@H]2[C@@H](CCO)O[C@]3(C(=O)N(Cc4cccc(N5C(=O)c6cccc7cccc5c67)c4)c4ccccc43)[C@H]2C)cc1,0.466
15,C=CCC(OC(C)=O)[C@@H]1[C@@H](N(Cc2cc3ccccc3o2)C(=O)Cc2ccc(F)cc2)c2cc(OCCCO)ccc2N1C(=O)c1ccc2ccccc2n1 (some centres not stated),0.394
16,C=CCOC(=O)[C@@H]1[C@H]2C(=O)O[C@H](c3ccccc3)[C@H](c3ccccc3)N2[C@H](c2ccc(OCCOC(=O)[C@H]3C[C@H]4C(=O)N[C@@H](CCCC[N+](C)(C)C)C(=O)N4[C@H]3c3ccc(O)cc3)cc2)[C@@]12C(=O)Nc1ccc(I)cc12,-0.248
17,[N-]=[N+]=Nc1ccccc1[C@@H]1OC(c2ccc(OCCCO)cc2)=N[C@]1(CCS(=O)(=O)c1ccccc1)C(=O)NCCN1CCOCC1,1.2
